Assay results as given in ChEMBL document CHEMBL1961873, “Compounds: GSK PKIS; Assays: Nanosyn kinase panel” (2012).

Tests used:
[1] = molecular target: Sphingosine kinase 1 (Homo sapiens) (UniProt Q9NYA1); settings: at 1 µM;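 further: mean SPHK1 inhibition value reported from the GSK PKIS kinase panel screen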
[2] = molecular target: T1, Sphingosine kinase 2 (Homo sapiens) (UniProt Q9NRA0); settings: at 0.1 µM
T1 sequence (whole entry): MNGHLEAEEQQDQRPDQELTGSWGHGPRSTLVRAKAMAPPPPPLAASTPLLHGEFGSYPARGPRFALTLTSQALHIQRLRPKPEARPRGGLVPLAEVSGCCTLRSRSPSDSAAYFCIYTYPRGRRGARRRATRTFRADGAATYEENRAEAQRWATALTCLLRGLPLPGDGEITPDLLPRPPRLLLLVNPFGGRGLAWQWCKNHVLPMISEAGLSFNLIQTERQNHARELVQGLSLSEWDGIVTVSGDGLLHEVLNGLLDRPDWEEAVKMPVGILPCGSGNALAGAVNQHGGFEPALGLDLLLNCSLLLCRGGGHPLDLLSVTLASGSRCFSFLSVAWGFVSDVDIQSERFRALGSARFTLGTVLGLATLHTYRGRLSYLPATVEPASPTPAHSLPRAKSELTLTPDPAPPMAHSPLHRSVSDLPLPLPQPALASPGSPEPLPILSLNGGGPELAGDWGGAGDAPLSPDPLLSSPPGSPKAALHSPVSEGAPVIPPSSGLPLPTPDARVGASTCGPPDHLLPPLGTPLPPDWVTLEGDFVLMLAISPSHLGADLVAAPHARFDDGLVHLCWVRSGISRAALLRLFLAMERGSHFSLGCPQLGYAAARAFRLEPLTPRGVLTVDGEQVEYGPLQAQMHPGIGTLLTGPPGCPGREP

[3] = molecular target: T1, Sphingosine kinase 2 (Homo sapiens); settings: at 1 µM
[4] = molecular target: Casein kinase II subunit alpha (Homo sapiens) (UniProt P68400); settings: at 0.1 µM
[5] = molecular target: Casein kinase II subunit alpha (Homo sapiens) (UniProt P68400); settings: at 1 µM
[6] = molecular target: T2, Inhibitor of nuclear factor kappa-B kinase subunit alpha (Homo sapiens) (UniProt O15111); settings: at 0.1 µM
T2 sequence (whole entry): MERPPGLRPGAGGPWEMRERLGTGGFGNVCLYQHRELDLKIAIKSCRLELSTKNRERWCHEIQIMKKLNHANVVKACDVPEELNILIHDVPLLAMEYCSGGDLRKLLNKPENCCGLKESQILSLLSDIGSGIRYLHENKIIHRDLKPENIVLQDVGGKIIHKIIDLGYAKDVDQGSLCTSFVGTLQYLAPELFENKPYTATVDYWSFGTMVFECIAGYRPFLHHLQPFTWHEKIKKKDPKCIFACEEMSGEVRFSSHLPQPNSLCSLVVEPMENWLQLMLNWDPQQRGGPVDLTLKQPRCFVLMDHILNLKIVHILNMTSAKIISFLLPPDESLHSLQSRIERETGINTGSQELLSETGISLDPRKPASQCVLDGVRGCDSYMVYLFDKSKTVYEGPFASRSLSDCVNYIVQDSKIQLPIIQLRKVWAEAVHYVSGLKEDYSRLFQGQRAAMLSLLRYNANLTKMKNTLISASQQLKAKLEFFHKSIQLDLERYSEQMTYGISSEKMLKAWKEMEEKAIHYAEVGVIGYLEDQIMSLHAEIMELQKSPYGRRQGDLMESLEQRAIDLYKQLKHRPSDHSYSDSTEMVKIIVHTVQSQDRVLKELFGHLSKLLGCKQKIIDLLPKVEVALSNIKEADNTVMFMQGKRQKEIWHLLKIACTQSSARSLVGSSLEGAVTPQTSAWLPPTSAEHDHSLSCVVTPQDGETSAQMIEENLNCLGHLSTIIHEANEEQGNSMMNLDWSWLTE

[7] = molecular target: T2, Inhibitor of nuclear factor kappa-B kinase subunit alpha (Homo sapiens); settings: at 1 µM
[8] = molecular target: T3, Inhibitor of nuclear factor kappa-B kinase subunit beta (Homo sapiens) (UniProt O14920); settings: at 0.1 µM
T3 sequence (whole entry): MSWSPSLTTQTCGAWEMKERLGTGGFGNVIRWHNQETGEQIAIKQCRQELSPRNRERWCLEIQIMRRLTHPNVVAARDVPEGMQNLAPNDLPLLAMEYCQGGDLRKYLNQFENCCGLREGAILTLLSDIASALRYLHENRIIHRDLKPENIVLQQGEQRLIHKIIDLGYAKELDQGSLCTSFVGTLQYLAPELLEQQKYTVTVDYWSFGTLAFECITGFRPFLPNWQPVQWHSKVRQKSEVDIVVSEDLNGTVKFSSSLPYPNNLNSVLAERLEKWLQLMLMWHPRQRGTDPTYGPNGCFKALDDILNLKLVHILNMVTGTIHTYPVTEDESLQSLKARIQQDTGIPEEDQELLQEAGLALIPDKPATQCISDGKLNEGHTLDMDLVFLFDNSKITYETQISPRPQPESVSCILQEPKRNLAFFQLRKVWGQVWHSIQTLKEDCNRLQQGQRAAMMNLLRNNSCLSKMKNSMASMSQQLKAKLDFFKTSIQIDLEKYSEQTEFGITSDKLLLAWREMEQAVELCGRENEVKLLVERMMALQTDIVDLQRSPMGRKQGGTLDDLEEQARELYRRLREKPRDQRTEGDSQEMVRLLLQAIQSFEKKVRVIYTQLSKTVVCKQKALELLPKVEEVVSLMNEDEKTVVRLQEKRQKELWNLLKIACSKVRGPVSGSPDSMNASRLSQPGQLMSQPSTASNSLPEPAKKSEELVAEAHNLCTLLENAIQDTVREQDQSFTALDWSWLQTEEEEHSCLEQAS

[9] = molecular target: T3, Inhibitor of nuclear factor kappa-B kinase subunit beta (Homo sapiens); settings: at 1 µM
[10] = molecular target: T4, Inhibitor of nuclear factor kappa-B kinase subunit epsilon (Homo sapiens) (UniProt Q14164); settings: at 0.1 µM;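 further: mean inhibition of IKKε reported, from the GSK PKIS dataset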
T4 sequence (whole entry): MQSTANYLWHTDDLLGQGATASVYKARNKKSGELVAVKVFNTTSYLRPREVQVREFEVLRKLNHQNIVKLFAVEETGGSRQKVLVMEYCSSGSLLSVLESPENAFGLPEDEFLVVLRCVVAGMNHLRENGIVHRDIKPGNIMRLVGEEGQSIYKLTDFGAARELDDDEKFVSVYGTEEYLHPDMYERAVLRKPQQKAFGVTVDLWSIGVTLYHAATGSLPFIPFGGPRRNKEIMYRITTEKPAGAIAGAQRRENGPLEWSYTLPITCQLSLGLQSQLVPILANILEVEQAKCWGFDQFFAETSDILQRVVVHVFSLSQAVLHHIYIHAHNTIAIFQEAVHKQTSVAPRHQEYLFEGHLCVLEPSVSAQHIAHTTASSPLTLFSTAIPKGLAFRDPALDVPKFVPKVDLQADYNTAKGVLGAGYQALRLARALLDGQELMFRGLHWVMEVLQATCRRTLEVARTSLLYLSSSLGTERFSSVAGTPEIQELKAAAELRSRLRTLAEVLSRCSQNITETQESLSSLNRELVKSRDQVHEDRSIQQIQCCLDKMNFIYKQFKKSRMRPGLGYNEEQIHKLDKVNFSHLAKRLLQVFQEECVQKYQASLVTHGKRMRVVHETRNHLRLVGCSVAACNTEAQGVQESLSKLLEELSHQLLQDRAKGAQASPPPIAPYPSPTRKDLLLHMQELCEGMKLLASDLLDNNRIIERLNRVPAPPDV

Chain of Casein kinase II subunit alpha (Homo sapiens) (P68400 whole entry, looked up): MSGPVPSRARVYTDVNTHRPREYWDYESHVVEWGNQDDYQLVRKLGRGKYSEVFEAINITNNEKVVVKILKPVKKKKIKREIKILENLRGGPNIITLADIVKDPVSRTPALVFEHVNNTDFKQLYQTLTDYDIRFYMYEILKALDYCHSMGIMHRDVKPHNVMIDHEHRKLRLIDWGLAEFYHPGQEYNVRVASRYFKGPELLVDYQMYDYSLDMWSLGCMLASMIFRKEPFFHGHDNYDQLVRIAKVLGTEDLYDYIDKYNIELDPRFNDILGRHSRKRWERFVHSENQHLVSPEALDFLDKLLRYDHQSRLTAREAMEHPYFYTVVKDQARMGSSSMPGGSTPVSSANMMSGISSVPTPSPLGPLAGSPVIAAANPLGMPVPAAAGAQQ
Chain of Sphingosine kinase 1 (Homo sapiens) (Q9NYA1 whole entry): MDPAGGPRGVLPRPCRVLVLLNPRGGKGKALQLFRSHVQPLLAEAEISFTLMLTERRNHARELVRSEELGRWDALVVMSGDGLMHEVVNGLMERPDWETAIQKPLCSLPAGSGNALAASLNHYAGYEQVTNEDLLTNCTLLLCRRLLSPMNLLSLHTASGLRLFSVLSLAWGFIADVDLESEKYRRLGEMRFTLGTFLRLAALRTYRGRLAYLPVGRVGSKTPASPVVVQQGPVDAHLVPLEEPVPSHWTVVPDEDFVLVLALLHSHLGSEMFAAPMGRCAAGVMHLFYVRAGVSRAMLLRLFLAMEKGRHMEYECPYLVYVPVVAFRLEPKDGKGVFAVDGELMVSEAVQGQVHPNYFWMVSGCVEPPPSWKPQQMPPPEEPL

Row | SMILES | inhibition [1] [%] | inhibition [2] [%] | inhibition [3] [%] | inhibition [4] [%] | inhibition [5] [%] | inhibition [6] [%] | inhibition [7] [%] | inhibition [8] [%] | inhibition [9] [%] | inhibition [10] [%]
1 | CS(=O)(=O)CCNCc1nc(-c2ccc3ncnc(Nc4ccc(OCc5cccc(C(F)(F)F)c5)cc4)c3c2)cs1 | 1.3 | 0.09 | -0.46 | -0.05 | 1.3 | -2.52 | -0.52 | 3.26 | 1.84 | -0.33
2 | NS(=O)(=O)c1ccc(-c2cc3ccncc3cc2OCc2ccccc2)cc1 | -2.02 | -0.23 | 1 | 5.15 | 12.6 | 0.99 | 8.71 | 8.26 | 21.9 | 5.72
3 | NS(=O)(=O)c1ccc(N/N=C2\C(=O)Nc3ccc(Cl)cc32)cc1 | -4.27 | 0 | -3.44 | 4.94 | 14 | -0.36 | 10.7 | 4.8 | 5.46 | 7.49
4 | Cc1cc(Cl)cc2c1NC(=O)C2=NNc1ccc(S(N)(=O)=O)cc1 | -2.79 | -0.11 | -2.78 | 3.02 | 8.79 | 1.51 | 10.1 | 8.97 | 7.33 | 6.15
5 | CCS(=O)(=O)c1ccc(OC)c(Nc2nccc(N(C)c3ccc4c(C)n[nH]c4c3)n2)c1 | -1.1 | -0.07 | -0.93 | 13.8 | 7.45 | 12 | 6.37 | 8.64 | 7.82 | 7.85
6 | ON=C1CCc2cc(-c3nc(C4CCNCC4)[nH]c3-c3ccncc3)ccc21 | -2.71 | 0.13 | -0.91 | -3.67 | -3.6 | -9.89 | -1.59 | 6.16 | 4.62 | 1.88
7 | OCc1ccc(-c2nc(-c3ccccn3)c(-c3ccc4c(c3)OCO4)[nH]2)cc1 | -4.68 | -0.11 | 0.5 | 2.74 | -0.37 | 6.97 | 8.08 | 5.29 | 4.72 | 4.91
8 | C[C@@H](Oc1cc(-n2cnc3ccc(OC[C@@H](O)CO)cc32)sc1C(N)=O)c1ccccc1Cl | 0.3 | 0 | 0.27 | 1.09 | 10.2 | -0.83 | -3.48 | -3.56 | -1.92 | -2.16
9 | O=C1Nc2ccccc2/C1=C/Nc1ccc2[nH]c(=O)[nH]c2c1 | -0.67 | -0.03 | -2.68 | 3.81 | 13.9 | 12.9 | 10.2 | 7.85 | 11.6 | 8.71
10 | Cc1ccc(O)cc1Nc1ccnc2ccc(S(C)(=O)=O)cc12 | -1.32 | 1.04 | 1.77 | 3.63 | 8.35 | 5.42 | 9.92 | 6.57 | 8.43 | 6.64
11 | COC(=O)c1cncc(/C=C/c2c(C)cc(O)cc2C)c1 | -4 | -0.39 | -0.47 | 3.51 | 11.9 | 3.28 | 5.67 | 4.7 | 7.41 | 8.93
12 | NS(=O)(=O)c1cccc(Nc2cc(-c3ccc(F)cc3)n[nH]2)c1 | -0.2 | 0.87 | -0.06 | 5.22 | 13.6 | 4.35 | 11.3 | 5.51 | 4.5 | 8.55
13 | COc1cc2ncn(-c3cc(OCc4ccccc4S(C)(=O)=O)c(C#N)s3)c2cc1OC | -0.15 | 0.46 | -2.2 | 2.39 | 5 | 6.91 | 5.75 | 3.44 | 1.17 | 42.5
14 | N#Cc1c(NC(=O)c2ccccc2F)sc2c1CCCC2 | 1.37 | 0.4 | -1.81 | 2.62 | 1.09 | 2.43 | 5.52 | -1.19 | -1.36 | -2.08
15 | Cc1nc(-c2ccccc2)n2nc(NCCCN3CCOCC3)ncc12 | -2.26 | -1.13 | -0.14 | 13.3 | 6.84 | -0.66 | 5.55 | 2.75 | 4.98 | 4.87
16 | CCS(=O)(=O)c1ccc(OC)c(Nc2ncc(-c3cccc(OC)c3)o2)c1 | 1.37 | 0 | -2 | 5.03 | 29.3 | 5.66 | -4.47 | 3.95 | 1.16 | 0.74
17 | CCOc1nccc2c1nc(-c1nonc1N)n2CC | 7.65 | -0.3 | 0.06 | 5.33 | 14.6 | 2.3 | 3.59 | 0.86 | 5.41 | 7.17
18 | Cc1ccc(C(=O)NC2CC2)cc1-c1ccc2[nH]ncc2c1 | -1.63 | -1.1 | 0.65 | -2.79 | -1.68 | 7.28 | -2.31 | -3.22 | -2.64 | -3.17
19 | COC(=O)Nc1nc2cc(Oc3ccc(NC(=O)Nc4cccc(Br)c4)cc3)ccc2[nH]1 | -3.97 | 0.52 | 1.73 | 2.56 | 2.62 | 7.56 | 7.22 | 5.61 | 7.62 | 4.82
20 | COc1ccc(-c2nn3ncccc3c2-c2ccnc(Nc3cccc(C(F)(F)F)c3)n2)cc1 | 1.42 | -1.04 | -0.08 | 6.68 | 1.12 | 3.17 | 8.21 | 3.3 | 4.64 | 4.96
21 | CCn1c(-c2nonc2N)nc2c(C#CC(C)(C)O)nc(OCCNC)cc21 | 0.34 | 0.23 | 3.77 | 3.96 | 3.67 | 8.37 | 7.87 | 7.32 | 8.81 | 15.2
22 | COc1ccc2ncnc(Nc3ccc(OCc4ccccc4)cc3)c2c1 | -2.59 | 0.06 | 0.29 | 3.44 | 7.23 | 2.22 | -0.08 | 2.67 | 3.67 | 3.74
23 | CC(C)c1ccc2c(c1)NC(=O)/C2=N/Nc1ccc(S(N)(=O)=O)cc1 | -1.85 | 0.61 | 1.73 | 4.26 | 0.39 | -1.84 | -4.08 | 1.01 | 0.14 | -1.18
24 | CN1CCN(C(=O)c2ccc(NC(=O)Nc3ccc(N(C)c4ccnc(Nc5ccc(CS(C)(=O)=O)cc5)n4)cc3)cc2)CC1 | 2.73 | 0 | -0.74 | 7.1 | 2.55 | 3.61 | 9.53 | 3.95 | 5.76 | 4.12
25 | O=C(Nc1ccc(Oc2ccc3[nH]c(NC(=O)c4ccco4)nc3c2)cc1)Nc1cc(C(F)(F)F)ccc1F | 6.73 | 0.7 | -0.32 | 0.08 | -0.44 | 0.68 | 5.25 | -0.61 | -1.89 | -0.79
26 | CN(C)c1cc2c(Nc3ccc4c(cnn4Cc4ccccc4)c3)ncnc2cn1 | -2 | -0.22 | -1.13 | 1.2 | -0.12 | 3.64 | 8.41 | 3.68 | 3.14 | 3.9
27 | COc1cccc(-n2ncc3c(N/N=C/c4ccc(S(C)(=O)=O)cc4)ncnc32)c1 | 10.4 | 2.7 | -2.05 | 23.1 | 39.1 | -1.85 | -0.62 | -1.48 | -0.15 | 1.8
28 | [O-][S+]1CCN(Cc2ccc(-c3ccc4ncnc(Nc5ccc(OCc6ccccc6)c(Cl)c5)c4c3)o2)CC1 | 0.98 | 0.01 | 2.21 | 3.5 | 2.9 | 2.69 | -1.63 | 2.83 | 1.96 | 1.93
